Compound activity deposited in PubChem by National Center for Advancing Translational Sciences (NCATS).
Rab9 prom act: activators of Rab9 promoter. Huh7 Rab9 promoter-luciferase reporter, luminescence, 24 h. Potency, µM (series often up to 9.22 µM), for the others: at the highest dose activation, negative = inhibition, actives largely listed as activators. hit rate 2.8% among 320,000. AID 485297; further: % of control where 0% means no effect; nearly all actives have a fitted effect of over 60% in size
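Luminescence from Amplite-detected luciferase (10 minutes, ambient) reports Rab9 promoter activation. Before that, stable Rab9-luciferase Huh7 cells (1500/well, reduced-serum OP-MEM I plus 10% FBS) were exposed to compound for 24 hours at 37C.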
FLuc counter: firefly luciferase modulation, counter-screen for miR-21 project. purified FLuc, Km substrates, luminescence inhibition. AID 588342. P08659. Potency, µM (highest dose often 57.5 µM), for the others: at the top dose activity change, negative = inhibition, usual class: inhibitors. hit rate 6.9% among 360,000;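 further: plate controls were vehicle for no effect and reference inhibitor for full effect; nearly all actives have a fitted effect of over 55% in size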
Target sequence (P08659 whole entry, looked up): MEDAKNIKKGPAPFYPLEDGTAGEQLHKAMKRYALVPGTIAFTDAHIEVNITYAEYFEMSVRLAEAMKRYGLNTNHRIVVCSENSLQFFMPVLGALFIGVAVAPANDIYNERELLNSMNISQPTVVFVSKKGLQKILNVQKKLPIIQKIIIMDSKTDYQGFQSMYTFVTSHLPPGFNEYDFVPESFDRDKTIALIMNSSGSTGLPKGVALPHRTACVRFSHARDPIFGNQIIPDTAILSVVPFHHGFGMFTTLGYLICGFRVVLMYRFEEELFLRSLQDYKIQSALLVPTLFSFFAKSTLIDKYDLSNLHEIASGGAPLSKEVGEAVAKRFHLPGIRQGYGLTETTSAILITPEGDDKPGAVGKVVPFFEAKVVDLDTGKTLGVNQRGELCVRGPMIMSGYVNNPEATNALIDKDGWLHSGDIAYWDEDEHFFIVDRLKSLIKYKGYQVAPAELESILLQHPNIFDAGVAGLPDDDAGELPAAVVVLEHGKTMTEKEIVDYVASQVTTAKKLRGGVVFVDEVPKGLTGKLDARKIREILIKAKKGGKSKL
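Biochemical qHTS of compounds, final roughly 60 µM downward over six points, against 10 nM purified firefly luciferase using Km concentrations of substrates (10 uM D-luciferin, 10 uM ATP) in Tris acetate pH 7.5 buffer; luminescence output.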
SMN2 splice up: SMN2 splice variant enhancement. AID 1458. hit rate 2.8% among 210,000. HEK293 SMN2-luciferase splicing reporter, luminescence, 30-36 h. Potency, µM (series often up to 46.1 µM), inactives show at the top dose activity change, positive = activation, actives largely listed as activators; further: % of control where 0% means no effect; nearly all actives have a fitted effect of over 55% in size
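qHTS luciferase splicing reporter: luminescence rises when SMN2 exon 7 is included in transfected HEK293 cells. Compound exposure lasted 30-36 h at 37C, with 4.5 mM final sodium butyrate as control, followed by a ONE-Glo read.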
NPC1 prom act: activators of NPC1 promoter; Huh7 NPC1 promoter luciferase reporter, 24 h; hit rate 2.4% among 320,000; Potency, µM (doses to about 9.22 µM), inactives show top-dose activation, actives largely listed as activators; further: % of control where 0% means no effect; nearly all actives have a fitted effect of over 60% in size
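Luciferase expression driven by the NPC1 promoter was measured in stably transfected Huh7 cells after a 24 h compound incubation, using a luciferase reagent and a luminescence read.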
p53 reactivator: restores transcriptional activity of mutant p53. Potency, µM (highest dose often 92.2 µM), inactives show at the top dose activity change, positive = activation, usual class: activators. hit rate 0.063% among 320,000. AID 504706. H1299 p53-A138V BP100-luciferase reporter, luminescence, 24 h; further: % of control where 0% means no effect; nearly all actives have a fitted effect of over 45% in size
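p53-null H1299 cells stably carrying temperature-sensitive p53-A138V and a BP100-luciferase reporter were pinned with compounds (4-point, 1:5 series) and held 24 hrs at 37 deg C. Luminescence was read 10 min after detection reagent.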
ELG1 genotoxic: induces genotoxicity in HEK293T cells with luciferase-tagged ELG1; HEK293T ELG1-luciferase reporter, luminescence, 16 h; Potency, µM (highest dose often 46 µM), for inactives: top-dose activity change, positive = activation, usual class: activators; hit rate 1.3% among 330,000; AID 504466; further: % of control where 0% means no effect; nearly all actives have a fitted effect of over 60% in size
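Step 1: seed 2,000 HEK293T ELG1-luciferase cells per well. Step 2: add compound or DMSO, incubate 16 hr at 37 °C. Step 3: ONE-Glo, 30 min at room temperature, read luminescence.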
An asterisk follows results filed as active; ? = inconclusive; nt = no result shown; ! = not active in a repeat; [ ] = dose if it differs, or a comment. Rows were chosen to be rich in hits. Some 7.3% of all compounds tested hit in one or more screens of this group. The call rests on the fitted dose curve; in most records, active means well fitted curve in the direction sought with a large enough effect; inconclusive means small, poorly fitted or top-dose-only effect, or another doubt; inactive means no such curve, though single readings can be large; an effect the other way counts as inactive or inconclusive. Potency means the concentration at half of the fitted maximal effect.

SMILES	Rab9 prom act	FLuc counter	SMN2 splice up	NPC1 prom act	p53 reactivator	ELG1 genotoxic
COc1ccc(C(CNC(=O)c2oc3ccccc3c2C)N2CCCC2)cc1 (configuration not stated)	-9%	21µM*	nt	-3%	-7%	-1%
O=C(Nc1ccon1)c1ccc(OC2CCCC2)cc1	2µM*	3µM*	18µM*	2.5µM*	?	?
O=C(N/N=C/c1ccc(O)cc1O)C(=O)N/N=C/c1ccc(O)cc1O	-5%	0%	nt	3%	nt	2%
COc1ccc(C(=O)Nc2ccc(SC(F)F)cc2)cc1	0.79µM*	3µM*	?	2.2µM*	?	?
COc1ccc2oc(=O)c(-c3nc(-c4ccc(C)c(C)c4)cs3)cc2c1	nt	-11%	nt	nt	nt	nt
COC(=O)c1sc(NC(=O)c2cc3c(s2)CCCC3)nc1C	4%[1.84 µM]	2.4µM*	4.5µM*	28%	-7%	1.2µM*
Nc1nc(-c2ccccc2)cn1N	6%	-20%	-2%	8%	18%	-1%
Oc1ccc(/C=C/c2ccc3ccccc3n2)cc1	?	0.13µM*	2.8µM*	?	-10%	0.26µM*
COc1ccc(C2C(=O)c3ccccc3C2=O)cc1	?	5.4µM*	4µM*!	?	-1%	?
O=C(OCC1OC(OC(=O)c2cc(O)c(O)c(OC(=O)c3cc(O)c(O)c(O)c3)c2)[C@@H](OC(=O)c2cc(O)c(O)c(OC(=O)c3cc(O)c(O)c(O)c3)c2)C(OC(=O)c2cc(O)c(O)c(OC(=O)c3cc(O)c(O)c(O)c3)c2)C1OC(=O)c1cc(O)c(O)c(OC(=O)c2cc(O)c(O)c(O)c2)c1)c1cc(O)c(O)c(OC(=O)c2cc(O)c(O)c(O)c2)c1 (some centres not stated)	nt	nt	-97%	nt	nt	nt
O=C(NCCc1csc(-c2cccnc2)n1)c1cccs1	2%	?	-1%	0%	-1%	-4%
C/C(=N\Nc1ccc(Cl)cc1)c1ccccn1	?	11µM*	14µM*	11%	14%	21µM*
Cc1ccc(NC(=O)c2cc(-c3cccc(O)c3)on2)cc1C	7%	9.5µM*	2%	-7%	?	?
CN1CCc2c(sc(NC(=O)c3ccc4ccccc4c3)c2C(N)=O)C1	?	2.7µM*	nt	?	1%	10µM*
COc1ccc(/C(C)=N/Nc2ccc(C(=O)O)cc2)cc1OC	1.3µM*	6.7µM*	?	0.63µM*	nt	?
O=C(CSc1ncc(-c2ccccc2)nn1)NCc1ccco1	-6%	-1%	nt	0%	16%	-3%
CN[C@@H](c1ccncc1)[C@@H](NC)c1ccncc1	nt	nt	-11%[9.22 µM]	nt	nt	nt
C=C1C(N)CC2CC1C2(C)C (configuration not stated)	nt	nt	-12%	nt	nt	nt
Cc1cc(F)ccc1NC(=O)CS(=O)(=O)c1cccc2nsnc12	nt	-3%	nt	nt	nt	nt
O=C(Nn1cnnc1)c1cc(-c2cccc(Br)c2)nc2ccccc12	24%	0.85µM*	nt	18%	12%	?
O=C(COC(=O)c1n[nH]c2ccccc12)NC(=O)NC1CCCC1	5%	0%	-2%	-1%	-2%	-3%
O=C(CCCC(=O)OCC(=O)c1ccc(F)cc1)Nc1cc(C(F)(F)F)ccc1Cl	-1%	12µM*	20%	2%	-1%	2%
CC(C)C[C@@H](CC(=O)N[C@H](CC(=O)N[C@@H]1CCCC[C@H]1C(=O)N[C@H](CC(=O)N[C@@H](CCC(=O)O)CC(=O)O)CC(C)C)C(C)C)NC(=O)[C@@H]1CCCC[C@H]1N	nt	nt	-3%	nt	nt	nt
CN=c1scc(C)n1/N=C/c1ccc(O)c(O)c1O	17%	1.5µM*	-1%	2%	0%	?
CCCCC(=O)N/C(N)=N/c1nc2ccccc2o1	1.8µM*	3µM*	nt	1.3µM*	10%	?
SMILES	Rab9 prom act	FLuc counter	SMN2 splice up	NPC1 prom act	p53 reactivator	ELG1 genotoxic
Cc1ccc(C(=O)CSc2ccc(-c3ccncc3)nn2)cc1	-10%	-3%	-10%	-13%	-2%	-7%
CC(=O)c1cccc(N=C2NC(=O)CS2)c1	3%	1%	-7%	2%	-2%	-1%
Cc1ccc(-c2nc(N/N=C/c3ccccc3[N+](=O)[O-])c3ccccc3n2)cc1	3.5µM*	0.76µM*	?	1.6µM*	4%	20%
CC(C)c1ccc(/C=C2\SC(=S)N(CCC(=O)N3CCCCC3CCO)C2=O)cc1 (configuration not stated)	-31%	3.4µM*	nt	-24%	-6%	-14%
Cc1ccc(Cl)cc1N(CC(=O)NC1CCCC1)C(=O)c1csnn1	-2%	0%	nt	-3%	-4%	-3%
CCOC(=O)NNc1nncc2ccccc12	2%	-8%	11%	0%	8%	-6%
c1ccc2sc(SCc3ccc(-c4nnco4)cc3)nc2c1	3.2µM*	4.8µM*	13µM*	1.4µM*	?	?
CCC1CSC(Nc2ccc(C(=O)/C=C/c3ccc(OC)c(OC)c3)cc2)=N1 (configuration not stated)	-19%	24µM*	-59%	-15%	-27%	-17%
Cc1ccc2nc3n(c(=O)c2c1)CCCCC3	20%	?	?	15%	?	15%
Cc1cccc(Oc2ccc(N)cc2)c1	15%	-15%	3%	1%	10%	?
Cc1ccc(SC[C@H](CC(C)C)N2CCN(CCc3ccccc3)CCC2=O)cc1	12%	17µM*	nt	18%	?	5%
O=C(Nc1ccccc1)N1CC[C@@]2(CCCN(C(=O)c3cccc(F)c3)C2)C1	nt	nt	4%	nt	nt	nt
CCOc1cc(/C=C2\C(=N)N3N=CSC3=NC2=O)ccc1OS(=O)(=O)c1ccccc1	0%	-19%	nt	1%	7%	-6%
CCc1ccc(C(=O)N/N=C/c2ccc(Cl)cc2Cl)nc1	22%	7.6µM*	26%	10%	14%	6%
O=C(CSc1ncn[nH]1)Nc1nc(-c2ccccc2)cs1	2%	-9%	-10%	4%	19%	-4%
CCn1c2ccccc2c2cc(/C=N/NC(=O)c3ccccc3C)ccc21	-16%	?	-72%	-22%	?	?
Cc1cc(C(=O)COC(=O)c2ccc(NC(=O)CC#N)cc2)c(C)n1C1CC1	4µM*	13µM*	nt	?	21%	18%
O=C(c1cccn1-c1nnc(N2CCCC2)s1)N1CCN(c2ccc(Cl)cc2)CC1	nt	-10%	nt	nt	nt	nt
COC(=O)c1ccn(-c2nc(-c3ccc(Cl)cc3)cc(C(F)(F)F)n2)n1	nt	-7%	-13%	nt	nt	nt
O=C(O)C1CC=C(Cl)CC1C(=O)NC1CCCCC1 (configuration not stated)	6%	4%	nt	-6%	18%	1%
Nc1ccc2c(c1)C(=O)N(c1cccc3ccccc13)C2=O	12%	-8%	nt	2%	-1%	1%
N#Cc1cccc(NC(=O)COC(=O)c2cc(S(=O)(=O)Nc3ccccc3Cl)ccc2O)c1	nt	nt	nt	nt	4%	-3%
COCCn1c(C)cc(C(=O)CN2CCCCC2)c1C	-3%	2%	11%	2%	1%	6%
COc1cccc(C(=O)N/N=C/c2ccc(OC3CSC3)cc2)c1	10%	15µM*	-39%	-4%	6%	?
